Here are results for three compounds from ChEMBL document CHEMBL2218924, “A broad activity screen in support of a chemogenomic map for kinase signalling research and drug discovery” (Biochem J, 2013).

The structures appear in SMILES notation.

In test [1] the target is T1, Muscle, skeletal receptor tyrosine-protein kinase (Homo sapiens) (UniProt O15146).
T1 sequence (whole entry): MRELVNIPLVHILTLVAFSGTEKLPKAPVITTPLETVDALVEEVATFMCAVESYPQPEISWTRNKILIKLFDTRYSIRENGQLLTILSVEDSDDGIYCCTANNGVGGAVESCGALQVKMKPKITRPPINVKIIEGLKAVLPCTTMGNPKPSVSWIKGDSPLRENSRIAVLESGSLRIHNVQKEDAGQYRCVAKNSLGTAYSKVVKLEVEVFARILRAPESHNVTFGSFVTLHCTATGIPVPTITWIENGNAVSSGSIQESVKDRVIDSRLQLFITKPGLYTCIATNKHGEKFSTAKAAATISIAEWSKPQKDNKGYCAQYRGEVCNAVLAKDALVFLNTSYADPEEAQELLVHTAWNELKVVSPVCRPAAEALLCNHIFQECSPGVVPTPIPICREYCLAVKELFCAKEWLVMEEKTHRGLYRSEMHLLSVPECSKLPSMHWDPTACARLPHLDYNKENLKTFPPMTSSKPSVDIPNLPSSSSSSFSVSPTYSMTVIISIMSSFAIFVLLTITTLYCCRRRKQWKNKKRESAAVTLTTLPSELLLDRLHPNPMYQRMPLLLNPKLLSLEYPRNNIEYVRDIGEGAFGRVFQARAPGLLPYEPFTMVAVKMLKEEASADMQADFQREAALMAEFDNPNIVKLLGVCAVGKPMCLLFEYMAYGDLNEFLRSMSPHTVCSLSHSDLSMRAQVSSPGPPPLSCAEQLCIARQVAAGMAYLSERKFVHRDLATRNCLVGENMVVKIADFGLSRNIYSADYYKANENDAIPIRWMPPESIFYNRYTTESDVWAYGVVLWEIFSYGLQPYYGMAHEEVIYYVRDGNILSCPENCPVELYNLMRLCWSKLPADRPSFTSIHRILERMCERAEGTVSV
As to conditions: at 1 µM.

The target of test [2] is T1, Muscle, skeletal receptor tyrosine-protein kinase (Homo sapiens). Particulars: at 10 µM.
The target in test [3] is T2, Serine/threonine-protein kinase Nek11 (Homo sapiens) (UniProt Q8NG66).
T2 sequence (whole entry): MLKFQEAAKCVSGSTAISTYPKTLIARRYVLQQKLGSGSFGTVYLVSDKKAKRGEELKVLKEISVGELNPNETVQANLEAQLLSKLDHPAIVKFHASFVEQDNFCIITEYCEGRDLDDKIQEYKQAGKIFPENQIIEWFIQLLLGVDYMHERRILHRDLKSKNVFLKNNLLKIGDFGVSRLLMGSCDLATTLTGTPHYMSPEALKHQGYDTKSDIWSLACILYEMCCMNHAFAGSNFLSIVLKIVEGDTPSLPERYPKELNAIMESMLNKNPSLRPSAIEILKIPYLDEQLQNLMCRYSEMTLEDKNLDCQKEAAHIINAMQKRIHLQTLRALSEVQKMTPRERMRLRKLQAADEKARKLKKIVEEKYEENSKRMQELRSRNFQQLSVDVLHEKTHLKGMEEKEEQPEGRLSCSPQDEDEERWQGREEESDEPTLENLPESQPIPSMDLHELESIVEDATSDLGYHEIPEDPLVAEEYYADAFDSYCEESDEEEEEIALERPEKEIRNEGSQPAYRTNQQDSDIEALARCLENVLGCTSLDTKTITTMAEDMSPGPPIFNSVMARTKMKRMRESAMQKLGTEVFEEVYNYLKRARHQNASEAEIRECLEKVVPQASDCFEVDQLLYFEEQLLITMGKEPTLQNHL
Particulars: at 1 µM.

The target in test [4] is T2, Serine/threonine-protein kinase Nek11 (Homo sapiens). Particulars: at 10 µM.
For test [5], the target named is T3, Serine/threonine-protein kinase Nek2 (Homo sapiens) (UniProt P51955).
T3 sequence (whole entry): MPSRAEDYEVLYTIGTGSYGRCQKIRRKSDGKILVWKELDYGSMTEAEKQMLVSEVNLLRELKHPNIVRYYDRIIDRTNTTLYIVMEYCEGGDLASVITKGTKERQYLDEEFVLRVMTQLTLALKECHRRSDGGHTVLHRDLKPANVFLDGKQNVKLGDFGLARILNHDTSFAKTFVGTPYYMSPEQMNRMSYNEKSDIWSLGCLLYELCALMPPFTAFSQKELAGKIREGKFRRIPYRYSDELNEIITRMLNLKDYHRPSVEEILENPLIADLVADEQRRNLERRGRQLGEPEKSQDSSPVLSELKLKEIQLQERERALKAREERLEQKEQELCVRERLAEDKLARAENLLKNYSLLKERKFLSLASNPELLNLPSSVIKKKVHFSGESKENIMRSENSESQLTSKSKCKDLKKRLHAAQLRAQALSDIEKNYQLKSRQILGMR
Particulars: at 1 µM.

Test [6] has as its target T3, Serine/threonine-protein kinase Nek2 (Homo sapiens). As to conditions: at 10 µM.
The target in test [7] is T4, Serine/threonine-protein kinase Nek3 (Homo sapiens) (UniProt P51956).
T4 sequence (whole entry): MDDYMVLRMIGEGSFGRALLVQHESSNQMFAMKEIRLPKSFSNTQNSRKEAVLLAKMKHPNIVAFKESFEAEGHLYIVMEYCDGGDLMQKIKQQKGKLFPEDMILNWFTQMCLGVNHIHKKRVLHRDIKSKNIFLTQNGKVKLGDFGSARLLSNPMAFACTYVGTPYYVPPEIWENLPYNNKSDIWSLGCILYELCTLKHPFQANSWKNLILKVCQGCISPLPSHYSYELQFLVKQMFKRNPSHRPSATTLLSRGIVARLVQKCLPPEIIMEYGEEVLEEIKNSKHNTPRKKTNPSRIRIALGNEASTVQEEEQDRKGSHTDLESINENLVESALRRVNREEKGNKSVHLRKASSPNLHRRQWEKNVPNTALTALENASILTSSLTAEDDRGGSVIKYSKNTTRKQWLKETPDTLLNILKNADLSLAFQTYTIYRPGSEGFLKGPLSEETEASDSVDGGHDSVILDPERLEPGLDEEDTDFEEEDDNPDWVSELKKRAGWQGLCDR
As to conditions: at 1 µM.

Test [8] concerns the target T4, Serine/threonine-protein kinase Nek3 (Homo sapiens). As to conditions: at 10 µM.
Test [9] deals with Serine/threonine-protein kinase tousled-like 2 (Homo sapiens) (UniProt Q86UE8). Particulars: at 1 µM.
For test [10] the target is unchanged. Particulars: at 10 µM.
Test [11] deals with T5, Testis-specific serine/threonine-protein kinase 1 (Homo sapiens) (UniProt Q9BXA7).
T5 sequence (whole entry): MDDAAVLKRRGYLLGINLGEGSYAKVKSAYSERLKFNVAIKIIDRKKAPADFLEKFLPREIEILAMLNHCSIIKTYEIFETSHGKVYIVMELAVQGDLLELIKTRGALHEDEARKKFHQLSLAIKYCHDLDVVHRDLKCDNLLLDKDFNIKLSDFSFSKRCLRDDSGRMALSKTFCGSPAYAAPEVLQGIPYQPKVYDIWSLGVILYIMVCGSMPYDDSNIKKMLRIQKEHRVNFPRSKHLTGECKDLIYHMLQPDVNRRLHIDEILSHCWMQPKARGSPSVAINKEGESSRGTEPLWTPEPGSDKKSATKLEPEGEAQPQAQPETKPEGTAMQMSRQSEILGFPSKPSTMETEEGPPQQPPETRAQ
Particulars: at 1 µM.

The target of test [12] is T5, Testis-specific serine/threonine-protein kinase 1 (Homo sapiens). Particulars: at 10 µM.
Test [13] deals with T6, Testis-specific serine/threonine-protein kinase 2 (Homo sapiens) (UniProt Q96PF2).
T6 sequence (whole entry): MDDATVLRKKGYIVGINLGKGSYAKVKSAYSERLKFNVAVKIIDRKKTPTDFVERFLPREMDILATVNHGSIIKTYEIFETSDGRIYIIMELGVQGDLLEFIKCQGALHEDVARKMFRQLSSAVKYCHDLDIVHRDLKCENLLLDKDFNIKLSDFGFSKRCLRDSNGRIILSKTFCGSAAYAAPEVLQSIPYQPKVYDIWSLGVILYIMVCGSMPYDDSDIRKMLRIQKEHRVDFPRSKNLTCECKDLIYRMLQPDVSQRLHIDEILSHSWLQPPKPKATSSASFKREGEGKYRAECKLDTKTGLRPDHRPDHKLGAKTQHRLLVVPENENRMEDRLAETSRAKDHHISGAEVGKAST
As to conditions: at 10 µM.

For test [14], the target named is T7, Tyrosine-protein kinase Tec (Homo sapiens) (UniProt P42680).
T7 sequence (whole entry): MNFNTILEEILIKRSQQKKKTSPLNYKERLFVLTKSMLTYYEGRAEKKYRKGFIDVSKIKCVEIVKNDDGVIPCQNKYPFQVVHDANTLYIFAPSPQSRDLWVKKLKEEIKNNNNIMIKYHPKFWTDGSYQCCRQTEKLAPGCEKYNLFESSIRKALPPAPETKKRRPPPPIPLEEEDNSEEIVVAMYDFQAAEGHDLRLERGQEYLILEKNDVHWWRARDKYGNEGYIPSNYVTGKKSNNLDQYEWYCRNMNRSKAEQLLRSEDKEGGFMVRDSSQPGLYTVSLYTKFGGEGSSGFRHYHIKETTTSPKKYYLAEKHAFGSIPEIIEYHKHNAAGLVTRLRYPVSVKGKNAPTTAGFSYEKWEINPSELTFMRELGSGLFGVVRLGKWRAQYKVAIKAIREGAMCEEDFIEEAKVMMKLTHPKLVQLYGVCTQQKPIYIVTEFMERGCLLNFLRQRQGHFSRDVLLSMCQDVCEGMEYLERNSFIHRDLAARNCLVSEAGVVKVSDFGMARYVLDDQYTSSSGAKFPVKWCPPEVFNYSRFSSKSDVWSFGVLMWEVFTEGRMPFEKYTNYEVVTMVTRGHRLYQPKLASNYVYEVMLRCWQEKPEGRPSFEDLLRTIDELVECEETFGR
As to conditions: at 1 µM.

The target of test [15] is T7, Tyrosine-protein kinase Tec (Homo sapiens). Particulars: at 10 µM.
Test [16] has as its target Angiopoietin-1 receptor (Homo sapiens) (UniProt Q02763). As to conditions: at 1 µM.
Test [17] shares this target. Particulars: at 10 µM.
The target of test [18] is High affinity nerve growth factor receptor (Homo sapiens) (UniProt P04629). Particulars: at 1 µM.
Test [19] has the same target. As to conditions: at 10 µM.
For test [20], the target named is BDNF/NT-3 growth factors receptor (Homo sapiens) (UniProt Q16620). As to conditions: at 1 µM.
Chain of BDNF/NT-3 growth factors receptor (Homo sapiens) (Q16620 32-822 limits assumed): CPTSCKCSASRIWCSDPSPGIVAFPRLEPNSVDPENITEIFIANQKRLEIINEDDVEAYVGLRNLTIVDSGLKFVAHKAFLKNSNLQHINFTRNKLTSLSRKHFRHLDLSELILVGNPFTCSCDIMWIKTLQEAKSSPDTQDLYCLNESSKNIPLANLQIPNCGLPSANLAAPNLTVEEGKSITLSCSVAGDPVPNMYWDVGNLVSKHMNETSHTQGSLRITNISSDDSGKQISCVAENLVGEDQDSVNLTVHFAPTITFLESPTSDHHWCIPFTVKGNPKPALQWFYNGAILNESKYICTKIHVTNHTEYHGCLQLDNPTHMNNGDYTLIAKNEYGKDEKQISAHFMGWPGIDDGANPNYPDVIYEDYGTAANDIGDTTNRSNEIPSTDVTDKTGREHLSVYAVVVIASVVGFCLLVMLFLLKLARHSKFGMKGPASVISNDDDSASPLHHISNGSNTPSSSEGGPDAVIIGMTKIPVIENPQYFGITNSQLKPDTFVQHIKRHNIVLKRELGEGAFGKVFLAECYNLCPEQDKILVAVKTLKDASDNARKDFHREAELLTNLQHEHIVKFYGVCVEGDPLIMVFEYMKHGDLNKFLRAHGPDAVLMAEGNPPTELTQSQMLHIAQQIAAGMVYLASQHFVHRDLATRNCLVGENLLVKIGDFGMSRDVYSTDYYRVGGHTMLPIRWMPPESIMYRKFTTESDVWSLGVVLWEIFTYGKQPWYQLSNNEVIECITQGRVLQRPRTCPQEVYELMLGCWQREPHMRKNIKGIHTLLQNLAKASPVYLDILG

Chain of High affinity nerve growth factor receptor (Homo sapiens) (P04629 33-796 limits assumed): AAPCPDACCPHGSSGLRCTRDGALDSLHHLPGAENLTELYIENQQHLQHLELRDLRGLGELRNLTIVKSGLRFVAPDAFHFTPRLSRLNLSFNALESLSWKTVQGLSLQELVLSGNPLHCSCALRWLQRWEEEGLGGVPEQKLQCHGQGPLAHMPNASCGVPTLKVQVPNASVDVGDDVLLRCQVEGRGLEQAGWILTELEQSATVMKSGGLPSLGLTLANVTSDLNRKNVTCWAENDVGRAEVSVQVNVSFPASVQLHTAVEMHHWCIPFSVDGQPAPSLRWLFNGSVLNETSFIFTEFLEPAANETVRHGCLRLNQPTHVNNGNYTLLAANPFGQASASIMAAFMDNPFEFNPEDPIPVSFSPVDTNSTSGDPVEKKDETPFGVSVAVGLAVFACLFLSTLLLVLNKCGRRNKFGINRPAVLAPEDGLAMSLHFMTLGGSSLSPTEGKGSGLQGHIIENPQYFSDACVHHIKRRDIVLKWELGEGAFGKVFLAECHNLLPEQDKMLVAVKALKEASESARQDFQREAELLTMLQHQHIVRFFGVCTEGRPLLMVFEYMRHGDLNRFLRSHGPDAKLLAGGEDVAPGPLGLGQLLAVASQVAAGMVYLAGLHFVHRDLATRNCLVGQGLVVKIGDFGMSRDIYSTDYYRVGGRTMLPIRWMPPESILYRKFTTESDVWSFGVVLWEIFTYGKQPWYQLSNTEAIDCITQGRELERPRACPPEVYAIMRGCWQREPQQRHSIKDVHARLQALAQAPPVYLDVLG
Chain of Angiopoietin-1 receptor (Homo sapiens) (Q02763 whole entry): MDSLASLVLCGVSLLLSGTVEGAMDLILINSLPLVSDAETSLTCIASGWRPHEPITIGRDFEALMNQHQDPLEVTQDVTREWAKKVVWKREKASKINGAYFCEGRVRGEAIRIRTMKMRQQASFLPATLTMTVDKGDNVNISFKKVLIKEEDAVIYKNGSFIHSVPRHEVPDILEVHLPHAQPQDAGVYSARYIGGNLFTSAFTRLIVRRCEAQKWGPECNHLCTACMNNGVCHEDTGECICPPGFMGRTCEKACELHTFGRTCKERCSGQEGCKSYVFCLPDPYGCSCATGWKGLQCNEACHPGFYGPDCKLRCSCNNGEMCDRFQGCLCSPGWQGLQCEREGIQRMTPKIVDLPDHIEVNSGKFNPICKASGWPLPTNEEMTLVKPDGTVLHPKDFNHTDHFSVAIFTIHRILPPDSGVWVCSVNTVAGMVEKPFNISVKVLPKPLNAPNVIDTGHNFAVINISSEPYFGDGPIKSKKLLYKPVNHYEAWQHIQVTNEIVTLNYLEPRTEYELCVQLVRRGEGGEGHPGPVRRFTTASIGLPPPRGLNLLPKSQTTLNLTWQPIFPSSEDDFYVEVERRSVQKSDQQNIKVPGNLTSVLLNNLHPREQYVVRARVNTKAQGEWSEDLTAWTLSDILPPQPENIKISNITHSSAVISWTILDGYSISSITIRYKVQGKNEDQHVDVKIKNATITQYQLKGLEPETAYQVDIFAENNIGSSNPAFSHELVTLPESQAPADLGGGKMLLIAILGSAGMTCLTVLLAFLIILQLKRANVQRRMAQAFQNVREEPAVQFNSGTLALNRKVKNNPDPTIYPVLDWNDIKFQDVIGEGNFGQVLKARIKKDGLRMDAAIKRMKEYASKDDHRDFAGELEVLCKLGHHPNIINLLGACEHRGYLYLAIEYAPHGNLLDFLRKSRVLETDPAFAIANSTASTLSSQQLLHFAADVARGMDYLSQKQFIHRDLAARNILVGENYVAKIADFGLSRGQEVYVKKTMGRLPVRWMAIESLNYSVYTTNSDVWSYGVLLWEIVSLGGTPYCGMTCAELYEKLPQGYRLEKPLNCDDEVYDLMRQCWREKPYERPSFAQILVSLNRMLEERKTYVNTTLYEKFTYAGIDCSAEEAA
Chain of Serine/threonine-protein kinase tousled-like 2 (Homo sapiens) (Q86UE8 whole entry, looked up): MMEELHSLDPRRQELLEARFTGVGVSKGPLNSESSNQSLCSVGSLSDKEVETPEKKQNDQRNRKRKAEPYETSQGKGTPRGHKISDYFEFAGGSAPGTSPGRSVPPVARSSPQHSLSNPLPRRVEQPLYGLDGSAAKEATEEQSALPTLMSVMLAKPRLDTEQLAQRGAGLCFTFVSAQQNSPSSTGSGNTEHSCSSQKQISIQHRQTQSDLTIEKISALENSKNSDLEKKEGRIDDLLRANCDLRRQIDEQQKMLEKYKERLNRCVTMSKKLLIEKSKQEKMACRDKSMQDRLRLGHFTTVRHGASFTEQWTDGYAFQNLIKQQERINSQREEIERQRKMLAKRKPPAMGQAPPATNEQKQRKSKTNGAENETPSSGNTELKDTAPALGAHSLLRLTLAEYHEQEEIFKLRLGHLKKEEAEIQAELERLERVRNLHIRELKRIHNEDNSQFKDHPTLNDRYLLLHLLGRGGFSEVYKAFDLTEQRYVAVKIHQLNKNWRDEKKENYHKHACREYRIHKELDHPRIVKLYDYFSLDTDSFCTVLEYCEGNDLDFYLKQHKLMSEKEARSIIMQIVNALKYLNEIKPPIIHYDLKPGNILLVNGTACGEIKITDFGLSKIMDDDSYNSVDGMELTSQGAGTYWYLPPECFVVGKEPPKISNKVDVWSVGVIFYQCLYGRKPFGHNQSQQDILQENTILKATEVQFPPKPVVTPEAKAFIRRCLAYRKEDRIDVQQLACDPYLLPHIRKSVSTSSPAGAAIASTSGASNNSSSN

Regarding `COc1ccc(CNc2nc(N(CCO)CCO)nc3c2ncn3C(C)C)cc1`, the residual activity in test [1] was determined as 86%; in test [2], 73%; in [3], 53%; in test [4], 64%; in test [5], 90%; in test [6] it was 85%. Besides, the residual activity came out at 71% in [7]; 90% in [8]; 83% in test [9]; 85% in test [10]; 86% in test [11]; 70% in test [12]. In addition, the residual activity in test [13] stood at 87%; in [14], 103%; in test [15] it was 79%; in test [16], 101%; in [17] it was 80%; in test [18] it was 75%. Further, the results for the residual activity in [19] and in test [20] were 56% and 72%, respectively.
For the compound `O=c1cc(-c2cccc3c2Sc2ccccc2S3)oc(N2CCOCC2)c1`, the residual activity in [1] came to 106%; in [2], 96%; in [3], 93%; in test [4] it was 64%; in [5] it was 96%; in test [6], 92%. The residual activity in test [7] turned out to be 92%; in [8], 99%; in [9], 96%; in [10] it was 96%; in [11], 92%; in test [12], 98%. In addition, the residual activity in test [13] came to 90%; in test [14], 94%; in [15], 75%; in test [16] it was 101%; in test [17], 61%; in [18], 114%. Further, the residual activity in test [19] amounted to 95%; in test [20], 75%.
For `O=C1Nc2cc(Br)ccc2/C1=C1/Nc2ccccc2/C1=N\O`, the residual activity in test [1] was 80%; in [2] it was 84%; in test [3], 69%; in [4], 45%; in [5] it was 89%; in test [6], 86%. The residual activity in [7] came out at 65%; in [8] it was 70%; in test [9], 81%; in test [10] it was 48%; in test [11] it was 86%; in test [12] it was 90%. For the same compound, the residual activity in test [13] amounted to 62%; in [14], 15%; in test [15], 13%; in test [16], 67%; in test [17], 79%; in test [18], 0%. In addition, the residual activity in test [19] is 0%; in [20], -1%.

What is called residual activity is the signal under treatment as a percentage of the control signal.
